The text below walks through data of PubChem BioAssay (Tox21).

Structures are written as SMILES. Where “and” joins values, the source holds several entries; their conditions need not be identical. Equal entries are not always repeated. Records with an inconclusive call do not appear. Where a structure was tested more than once in an assay, its records may differ in their call. Calls of active or inactive are those of the source. Unless noted, calls come from the whole dose curve; as a rule, active = well fitted curve in the direction sought with a large enough effect in the repeat runs; inconclusive = weak or mixed curves; inactive = no such curve, though single readings can be large; an effect the other way counts as inactive or inconclusive.

For experiment [1], the target named is Acetylcholinesterase (Homo sapiens) (UniProt P22303). Nature of the experiment: Acetylcholinesterase (AChE) small molecule antagonists: enzyme-based qHTS assay (AID 1347397; calls by dose curve; note: nearly all actives have a fitted effect of over 55% in size). The settings on record: Potency: AChE enzyme activity inhibition. The method in brief: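 Absorbance-based detection of thiocholine with DTNB served as the read-out. Recombinant human AChE was exposed to compound for 30 min at RT before a 10 min RT incubation with acetylthiocholine.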
Sequence of Acetylcholinesterase (Homo sapiens) (P22303 whole entry, looked up): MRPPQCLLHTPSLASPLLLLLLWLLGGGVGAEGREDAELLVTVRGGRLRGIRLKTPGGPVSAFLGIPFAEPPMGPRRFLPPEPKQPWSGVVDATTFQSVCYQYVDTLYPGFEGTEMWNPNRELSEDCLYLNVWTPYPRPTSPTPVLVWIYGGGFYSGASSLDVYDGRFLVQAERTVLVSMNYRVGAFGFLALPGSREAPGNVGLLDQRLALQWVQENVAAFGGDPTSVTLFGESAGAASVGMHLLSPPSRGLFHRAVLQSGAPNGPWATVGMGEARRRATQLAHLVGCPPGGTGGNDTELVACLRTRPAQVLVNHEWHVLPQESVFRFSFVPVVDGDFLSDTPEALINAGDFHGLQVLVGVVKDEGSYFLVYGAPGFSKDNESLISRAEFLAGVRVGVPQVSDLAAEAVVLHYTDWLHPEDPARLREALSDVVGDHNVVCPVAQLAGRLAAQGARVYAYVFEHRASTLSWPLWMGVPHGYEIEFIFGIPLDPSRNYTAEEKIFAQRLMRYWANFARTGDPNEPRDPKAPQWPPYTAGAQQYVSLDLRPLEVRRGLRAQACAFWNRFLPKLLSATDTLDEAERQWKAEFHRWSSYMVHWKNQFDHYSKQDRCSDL

For experiment [2] the target is unchanged. In words: Acetylcholinesterase (AChE) small molecule antagonists: enzyme-based qHTS assay with human liver microsomes (AID 1347399; calls by dose curve; note: nearly all actives have a fitted effect of over 60% in size). The settings on record: Potency: qHTS inhibition. The method in brief:
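Recombinant human AChE (50 mU/mL in the enzyme mix) and human liver microsomes (0.25 mg/mL final) were preincubated with compound and NADPH (0.25 mg/mL final) for 30 min at 37 C. Acetylthiocholine/DTNB was then added; thiocholine was read colorimetrically after 10 min at room temperature.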

For experiment [3], the target named is Cytochrome P450 2C19 (Homo sapiens) (UniProt P33261). Nature of the experiment: Cytochrome P450 Family 2 Subfamily C Member 19 (CYP2C19) small molecule antagonists: luciferase reporter qHTS assay (AID 1671197). Note: nearly all actives have a fitted effect of over 65% in size. Note: potency is the fitted concentration of half-maximal effect. The method in brief: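 Inhibition of CYP2C19 was scored from loss of luminescence in a P450-Glo proluciferin substrate assay, NADPH-started and run 1 h at 37C, with ketoconazole as positive control.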
Sequence of Cytochrome P450 2C19 (Homo sapiens) (P33261 whole entry, looked up): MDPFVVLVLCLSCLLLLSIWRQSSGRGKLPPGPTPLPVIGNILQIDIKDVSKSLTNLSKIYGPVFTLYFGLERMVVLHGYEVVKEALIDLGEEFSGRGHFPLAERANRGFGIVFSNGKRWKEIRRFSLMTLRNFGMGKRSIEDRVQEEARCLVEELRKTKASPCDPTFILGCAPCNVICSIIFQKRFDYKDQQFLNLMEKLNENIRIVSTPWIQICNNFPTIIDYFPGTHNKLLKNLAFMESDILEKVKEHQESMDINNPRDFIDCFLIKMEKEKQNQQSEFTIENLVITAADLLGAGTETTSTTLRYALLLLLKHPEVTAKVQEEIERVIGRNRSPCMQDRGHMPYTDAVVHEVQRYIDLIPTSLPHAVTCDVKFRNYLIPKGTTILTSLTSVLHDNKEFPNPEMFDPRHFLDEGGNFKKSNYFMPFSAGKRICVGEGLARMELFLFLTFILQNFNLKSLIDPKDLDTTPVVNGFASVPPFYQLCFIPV

Experiment [4] addresses Cytochrome P450 1A2 (Homo sapiens) (UniProt P05177). In words: Cytochrome P450 Family 1 Subfamily A Member 2 (CYP1A2) small molecule antagonists: luciferase reporter qHTS assay (AID 1671199). Note: nearly all actives have a fitted effect of over 50% in size. Note: potency is the fitted concentration of half-maximal effect. In short, it runs like this:
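Enzymatic CYP1A2 assay, human, luminescent: 10 min compound–enzyme–substrate preincubation, 1 h NADPH-dependent turnover, 20 min detection step, room temperature throughout. Reduced light indicates lower CYP1A2 activity.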

Experiment [5] concerns the target Voltage-gated inwardly rectifying potassium channel KCNH2 (Homo sapiens) (UniProt Q12809). In words: Human Ether-a-go-go-Related Gene (hERG) channel small molecule antagonists: fluorescence cell-based qHTS assay (AID 1671200). Note: nearly all actives have a fitted effect of over 50% in size. Note: potency is the fitted concentration of half-maximal effect. The method in brief:
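U2OS cells expressing the channel were plated at 1000 cells/well, incubated overnight at 37 C, then loaded with FluxOR II thallium-sensitive dye for 1 h at room temperature in the dark, with a further 10 min at room temperature before stimulation.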

Experiment [6] concerns the target Cytochrome P450 3A4 (Homo sapiens) (UniProt P08684). Nature of the experiment: Cytochrome P450 Family 3 Subfamily A Member 4 (CYP3A4) small molecule antagonists: luciferase reporter qHTS assay (AID 1671201). Note: nearly all actives have a fitted effect of over 50% in size. Note: potency is the fitted concentration of half-maximal effect. In short, it runs like this: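 P450-Glo CYP3A4 system with proluciferin substrate; compounds preincubated 10 min RT with enzyme-substrate mix, then NADPH regeneration added for 1 h RT. Detection reagent 20 min, luminescence read as relative luminescence units.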

Experiment [7] deals with Acetylcholinesterase (Homo sapiens) (UniProt P22303). Nature of the experiment: Acetylcholinesterase (AChE) small molecule antagonists: fluorescence cell-based qHTS assay (AID 1347398; calls by dose curve; note: nearly all actives have a fitted effect of over 50% in size; note: potency is the fitted concentration of half-maximal effect). The settings on record: Potency: AChE activity. In short, it runs like this: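 Fluorimetric cell-based assay: intact SH-SY5Y cells, 30 min compound preincubation at 37 C, acetylthiocholine substrate with thiol probe Thiolite Green, 40 min RT development, fluorescence 490/520 nm.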

Experiment [8] deals with Cytochrome P450 2D6 (Homo sapiens) (UniProt P10635). Nature of the experiment: Cytochrome P450 Family 2 Subfamily D Member 6 (CYP2D6) small molecule antagonists: luciferase reporter qHTS assay (AID 1671196). Note: nearly all actives have a fitted effect of over 50% in size. Note: potency is the fitted concentration of half-maximal effect. The method in brief:
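Each well received CYP2D6 with its proluciferin substrate and chemical, sat 10 min, then got NADPH regeneration solution for 1 h at room temperature. Luminescence in RLU served as the activity measure.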

Experiment [9] addresses Cytochrome P450 2C9 (Homo sapiens) (UniProt P11712). Nature of the experiment: Cytochrome P450 Family 2 Subfamily C Member 9 (CYP2C9) small molecule antagonists: luciferase reporter qHTS assay (AID 1671198). Note: nearly all actives have a fitted effect of over 50% in size. Note: potency is the fitted concentration of half-maximal effect. In short, it runs like this:
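Enzyme-substrate mix preincubated with compound 10 min at room temperature; reaction started with NADPH regeneration solution, 1 h 37C. Luminescent luciferin product read after 20 min detection reagent.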

Sequence of Cytochrome P450 3A4 (Homo sapiens) (P08684 whole entry, looked up): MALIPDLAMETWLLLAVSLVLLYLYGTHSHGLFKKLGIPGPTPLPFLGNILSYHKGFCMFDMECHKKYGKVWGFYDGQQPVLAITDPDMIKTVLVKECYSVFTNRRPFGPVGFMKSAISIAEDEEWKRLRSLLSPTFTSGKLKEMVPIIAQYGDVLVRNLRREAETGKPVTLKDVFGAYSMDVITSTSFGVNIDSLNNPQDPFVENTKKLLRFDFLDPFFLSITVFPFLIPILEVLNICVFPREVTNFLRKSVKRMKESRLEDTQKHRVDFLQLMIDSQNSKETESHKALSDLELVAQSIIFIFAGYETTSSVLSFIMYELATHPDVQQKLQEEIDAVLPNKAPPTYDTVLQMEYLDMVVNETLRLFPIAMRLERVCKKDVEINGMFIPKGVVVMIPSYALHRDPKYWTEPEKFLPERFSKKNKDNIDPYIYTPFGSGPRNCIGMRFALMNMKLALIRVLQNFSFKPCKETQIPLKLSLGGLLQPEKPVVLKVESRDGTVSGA
Sequence of Cytochrome P450 1A2 (Homo sapiens) (P05177 whole entry, looked up): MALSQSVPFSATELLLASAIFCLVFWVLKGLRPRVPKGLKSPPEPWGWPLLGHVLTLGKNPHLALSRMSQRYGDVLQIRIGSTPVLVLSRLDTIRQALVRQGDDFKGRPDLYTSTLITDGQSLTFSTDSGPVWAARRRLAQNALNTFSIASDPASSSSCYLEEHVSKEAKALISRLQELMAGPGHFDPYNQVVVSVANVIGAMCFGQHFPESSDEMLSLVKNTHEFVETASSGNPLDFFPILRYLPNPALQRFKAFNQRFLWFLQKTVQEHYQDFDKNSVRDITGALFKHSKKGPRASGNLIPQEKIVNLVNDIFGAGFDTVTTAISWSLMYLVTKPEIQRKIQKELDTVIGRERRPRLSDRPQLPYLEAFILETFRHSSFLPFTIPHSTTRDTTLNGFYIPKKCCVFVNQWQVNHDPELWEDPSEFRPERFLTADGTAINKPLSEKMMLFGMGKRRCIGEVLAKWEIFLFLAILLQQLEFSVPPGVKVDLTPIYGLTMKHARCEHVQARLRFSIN
Sequence of Cytochrome P450 2C9 (Homo sapiens) (P11712 whole entry, looked up): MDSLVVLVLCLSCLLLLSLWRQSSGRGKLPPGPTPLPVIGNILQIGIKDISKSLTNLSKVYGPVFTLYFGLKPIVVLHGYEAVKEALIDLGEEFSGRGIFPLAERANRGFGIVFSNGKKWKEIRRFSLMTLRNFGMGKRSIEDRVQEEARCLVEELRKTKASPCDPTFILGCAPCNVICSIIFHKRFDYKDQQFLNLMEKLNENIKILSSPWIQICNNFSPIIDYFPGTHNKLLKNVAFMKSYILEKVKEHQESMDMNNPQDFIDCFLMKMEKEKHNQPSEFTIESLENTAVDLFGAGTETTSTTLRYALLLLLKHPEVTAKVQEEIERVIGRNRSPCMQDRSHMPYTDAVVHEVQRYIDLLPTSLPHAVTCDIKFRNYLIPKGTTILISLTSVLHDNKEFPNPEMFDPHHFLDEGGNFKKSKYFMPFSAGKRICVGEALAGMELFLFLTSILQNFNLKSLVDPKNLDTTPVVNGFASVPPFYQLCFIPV
Sequence of Cytochrome P450 2D6 (Homo sapiens) (P10635 whole entry, looked up): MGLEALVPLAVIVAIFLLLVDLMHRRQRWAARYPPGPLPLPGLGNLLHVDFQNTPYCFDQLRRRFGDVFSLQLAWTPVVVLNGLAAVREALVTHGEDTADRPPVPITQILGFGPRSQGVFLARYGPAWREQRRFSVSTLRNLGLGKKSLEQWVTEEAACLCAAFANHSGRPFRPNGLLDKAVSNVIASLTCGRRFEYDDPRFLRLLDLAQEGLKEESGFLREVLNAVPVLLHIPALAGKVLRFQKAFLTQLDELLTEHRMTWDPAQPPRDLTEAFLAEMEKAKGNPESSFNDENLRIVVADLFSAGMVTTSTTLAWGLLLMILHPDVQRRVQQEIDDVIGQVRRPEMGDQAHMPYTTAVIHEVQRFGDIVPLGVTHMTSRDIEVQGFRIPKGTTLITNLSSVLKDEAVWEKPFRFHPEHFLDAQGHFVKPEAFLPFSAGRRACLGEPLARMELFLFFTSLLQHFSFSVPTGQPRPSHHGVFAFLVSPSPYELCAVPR
Sequence of Voltage-gated inwardly rectifying potassium channel KCNH2 (Homo sapiens) (Q12809 whole entry, looked up): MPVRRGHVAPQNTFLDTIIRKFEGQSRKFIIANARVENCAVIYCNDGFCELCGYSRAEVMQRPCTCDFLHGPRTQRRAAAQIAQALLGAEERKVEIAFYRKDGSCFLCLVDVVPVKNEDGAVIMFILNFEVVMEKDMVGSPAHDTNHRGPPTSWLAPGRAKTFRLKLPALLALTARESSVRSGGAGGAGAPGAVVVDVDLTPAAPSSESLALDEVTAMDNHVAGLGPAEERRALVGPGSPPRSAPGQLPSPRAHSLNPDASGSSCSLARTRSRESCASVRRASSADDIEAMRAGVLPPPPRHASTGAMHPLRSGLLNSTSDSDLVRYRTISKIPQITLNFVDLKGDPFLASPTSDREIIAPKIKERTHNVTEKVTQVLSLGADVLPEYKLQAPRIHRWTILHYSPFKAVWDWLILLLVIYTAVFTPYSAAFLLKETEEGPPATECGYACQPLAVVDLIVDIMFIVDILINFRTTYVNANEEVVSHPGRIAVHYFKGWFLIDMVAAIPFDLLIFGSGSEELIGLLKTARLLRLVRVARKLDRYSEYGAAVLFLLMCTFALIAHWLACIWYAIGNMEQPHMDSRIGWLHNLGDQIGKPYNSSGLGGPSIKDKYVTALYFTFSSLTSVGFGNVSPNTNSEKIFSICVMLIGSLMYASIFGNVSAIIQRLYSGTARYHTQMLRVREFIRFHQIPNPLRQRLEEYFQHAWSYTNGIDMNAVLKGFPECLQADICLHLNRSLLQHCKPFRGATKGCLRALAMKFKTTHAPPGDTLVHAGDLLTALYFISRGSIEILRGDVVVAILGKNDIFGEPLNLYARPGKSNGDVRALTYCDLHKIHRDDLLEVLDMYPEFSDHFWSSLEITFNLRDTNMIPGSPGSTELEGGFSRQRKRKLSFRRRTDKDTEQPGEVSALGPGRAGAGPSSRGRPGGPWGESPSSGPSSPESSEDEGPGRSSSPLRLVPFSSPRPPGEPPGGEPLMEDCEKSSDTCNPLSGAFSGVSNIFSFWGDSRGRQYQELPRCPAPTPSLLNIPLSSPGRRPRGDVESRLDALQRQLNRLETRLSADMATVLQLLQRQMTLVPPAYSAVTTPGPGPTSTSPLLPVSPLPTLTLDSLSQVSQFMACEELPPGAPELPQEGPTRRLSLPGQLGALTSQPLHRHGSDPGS

`CC(=O)/C=C/c1ccc2c(c1)OCO2`: the Potency result in experiment [1], in experiment [2] and in experiment [5] was “inactive” each time. In addition, the Potency in [3] is 14.2 µM (active); in [4] it was 0.226 µM (active); in experiment [6], 2.53 µM (active).
With `Nc1ccc(Sc2ccc(N)cc2)cc1`, the Potency result in [7], in experiment [2] and in experiment [5] was “inactive” each time. The Potency in [8] was 31.7 µM (active); in experiment [3], 5.03 µM (active); in [9], 1.23 µM (active); in [4], 35.6 µM (active).
As for `Clc1ccc(CCC(Cn2ccnc2)Sc2c(Cl)cccc2Cl)cc1` (stereo unspecified), the Potency result in experiment [7] and in experiment [2] was “inactive” throughout. The Potency is 2.19 µM (active) in experiment [8]; 0.0347 µM (active) in [3]; 0.0871 µM (active) in experiment [9]; 15.5 µM (active) in experiment [4]; 7.56 µM (active) in experiment [5].
For the compound `COC[C@H](C)N(C(=O)CCl)c1c(C)csc1C`, the Potency result in [7], in experiment [2], in [8], in [9], in experiment [4] and in experiment [5] was “inactive” each time.
Take `Clc1ccc(C(c2ccc(Cl)cc2)C(Cl)(Cl)Cl)cc1`: the Potency entry in [7], in experiment [2], in experiment [8] and in experiment [6] was “inactive” in each case. Further, the Potency in [3] is 20.2 nM (active) and 17.8 nM (active) and 69.2 nM (active); in experiment [9], 2.26 µM (active) and 10 µM (active) and 3.89 µM (active); in experiment [5] it was 13.8 µM (active).
For the compound `CCSC(C)CC1CC(=O)C(/C(CC)=N/OC/C=C/Cl)=C(O)C1` (stereo unspecified), the Potency entry in experiment [1], in [2] and in experiment [5] was “inactive” each time. In addition, the Potency in [3] is 9.77 µM (active); in experiment [9], 13.8 µM (active); in experiment [6], 8.71 µM (active).
In the case of `Cc1cc(Cl)ccc1O[C@H](C)C(=O)O`, the Potency result in experiment [7], in experiment [2], in experiment [8], in experiment [3], in experiment [9] and in [5] was “inactive” in each case. Moreover, the Potency result in experiment [6] is “inactive”.
With `Nc1ccccc1C(=O)OC/C=C/c1ccccc1`, the Potency entry in experiment [7] and in experiment [2] was “inactive” in each case.
Turning to `CC(C)CCCCCCCOP(=O)(Oc1ccccc1)Oc1ccccc1`, the Potency result in [1] and in experiment [2] was “inactive” in each case. In addition, the Potency in experiment [3] was 6.36 µM (active); in experiment [9], 6.36 µM (active); in experiment [4], 28.4 µM (active).
Turning to `COc1cc(C=O)cc2c1[C@H](COC(N)=O)[C@]1(OC(C)=O)ON2C[C@H]2[C@@H]1N2C(C)=O`, the Potency result in experiment [7], in experiment [2], in experiment [8], in experiment [3], in experiment [9] and in experiment [4] was “inactive” each time. In addition, the Potency result in [5] and in experiment [6] was “inactive” each time.
`COc1ccc([N+](=O)[O-])cc1O`: the Potency entry in [1], in [2], in experiment [8], in [5] and in experiment [6] was “inactive” throughout.
Take `Clc1ccc(COC(Cn2ccnc2)c2ccc(Cl)cc2Cl)cc1` (stereo unspecified): the Potency result in experiment [7] and in [2] was “inactive” in each case. Further, the Potency in experiment [8] was 663 nM (active) and 224 nM (active) and 490 nM (active); in experiment [3] it was 166 nM (active) and 89 nM (active) and 246 nM (active); in experiment [4] it was 1.87 µM (active) and 1.78 µM (active) and 911 nM (active).
With `O=[N+]([O-])c1cc([N+](=O)[O-])c2ccccc2c1`, the Potency entry in [1], in [2], in [9], in experiment [5] and in [6] was “inactive” each time.
With `Oc1ccc(C(=C(Cl)Cl)c2ccc(O)cc2)cc1`, the Potency entry in experiment [7], in experiment [2] and in experiment [8] was “inactive” throughout. In addition, the results for the Potency in experiment [3], in experiment [9] and in experiment [4] were 12.6 µM (active), 5.63 µM (active) and 39.8 µM (active), respectively.
As for `CC(C)CC(C)(c1ccc(O)cc1)c1ccc(O)cc1`, the Potency result in [7], in experiment [2] and in experiment [8] was “inactive” each time. Besides, the Potency in experiment [3] is 35.7 µM (active) and 22.4 µM (active); in experiment [9] it was 28.3 µM (active) and 17.8 µM (active); in experiment [6] it was 17.9 µM (active) and 31.7 µM (active).
For the compound `C[C@]12Cc3nonc3C[C@@H]1CC[C@@H]1[C@@H]2CC[C@@]2(C)[C@H]1CC[C@]2(C)O`, the Potency result in experiment [7], in experiment [2], in experiment [8] and in experiment [4] was “inactive” each time. Also, the Potency in [3] is 17.4 µM (active).
Take `Clc1ccc(CO/N=C(\Cn2ccnc2)c2ccc(Cl)cc2Cl)c(Cl)c1`: the Potency result in experiment [7] and in experiment [2] was “inactive” in each case.
For the compound `C1CCC2CCCCC2C1` (stereo unspecified), the Potency entry in experiment [7], in experiment [2], in experiment [8], in experiment [3], in [4] and in experiment [5] was “inactive” each time.
As for `Cc1cc(SCc2sc(-c3ccc(C(F)(F)F)c(F)c3)nc2C)ccc1OCC(=O)O`, the Potency result in experiment [7], in [2], in experiment [8], in experiment [3], in experiment [5] and in [6] was “inactive” each time. Further, the Potency in [9] is 35.6 µM (active).
Turning to `CC(c1ccc(O)cc1)c1ccc(O)cc1`, the Potency result in experiment [7] and in experiment [2] was “inactive” each time. Moreover, the Potency was 33.4 µM (active) and inactive in [8]; 21 µM (active) and inactive in [3]; 59.3 µM (active) and 35.6 µM (active) in [9]; 37.4 µM (active) and inactive in experiment [4]; 51.5 µM (active) and inactive in experiment [5].
Regarding `ClC1=C(Cl)[C@]2(Cl)[C@@H]3[C@@H](Cl)[C@H](Cl)C[C@@H]3[C@@]1(Cl)C2(Cl)Cl`, the Potency result in [7], in experiment [2], in experiment [8], in [3], in experiment [9] and in experiment [5] was “inactive” in each case. The Potency result in experiment [6] is “inactive”.
With `ClC1=C(Cl)C2(Cl)C3C(Cl)C=CC3C1(Cl)C2(Cl)Cl` (stereo unspecified), the Potency entry in [7], in experiment [2] and in experiment [8] was “inactive” throughout. The Potency was 8.98 µM (active) and 20 µM (active) in [3]; 21.9 µM (active) in experiment [5]; 5.05 µM (active) and 11.2 µM (active) in experiment [6].
With `CCCCCCCCCCCCCC[P+](CCCCCC)(CCCCCC)CCCCCC` (tested in a mixture with another compound), the Potency in experiment [7] was 71 µM (active); in experiment [8], 1.26 µM (active); in experiment [3], 20 µM (active); in [9], 22.5 µM (active); in experiment [4] it was 22.5 µM (active); in experiment [5], 0.692 µM (active). Also, the Potency in experiment [6] is 5.03 µM (active). Further, the Potency result in experiment [2] is “inactive”.
On to `CC(C)CBr`, for which the Potency entry in [1], in experiment [2], in experiment [8], in experiment [9], in experiment [4] and in experiment [5] was “inactive” throughout. For the same compound, the Potency entry in experiment [6] was “inactive”.
For `CC(C)Oc1cccc(NC(=O)c2ccccc2C(F)(F)F)c1`, the Potency result in experiment [1] and in experiment [2] was “inactive” throughout. For the same compound, the Potency in experiment [3] was 3.99 µM (active); in experiment [9], 13 µM (active); in experiment [4] it was 10.6 µM (active); in experiment [5], 50.4 µM (active).
With `Oc1cc(Cl)c(Cl)c(Cl)c1`, the Potency result in [7], in experiment [2], in experiment [3] and in experiment [9] was “inactive” each time. Besides, the results for the Potency in experiment [8], in experiment [4] and in [6] were 6.73 µM (active), 26.8 µM (active) and 53.5 µM (active), respectively.
